The panel holds about 79,000 compounds, 15% with a hit somewhere; the sample as a whole holds those more often. Active and inactive are the calls of the source. Cut-off read from the data, not from the text of the source: active = growth inhibition above about 70%; inactive = the rest.

One assay can be described thus: NCI Yeast Anticancer Drug Screen. Data for the CLN2oe strain (AID 163).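 Note: 0% = growth of vehicle-only control cultures.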 As to conditions: S. cerevisiae CLN2oe strain, at 100.0 µM, stronger effect = higher value. The essentials: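 Read-out: yeast growth inhibition, expressed relative to vehicle-only controls. The strain bears an engineered cell-cycle alteration.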
As for `CCCc1cc(C(=O)OCC)cc(CCC)c1O`, the growth inhibition is 96% (active).

Regarding `CC(C)[N+]([O-])(CCCNc1c2ccccc2nc2cccc([N+](=O)[O-])c12)C(C)C`, the growth inhibition is 95% (active).

As to `COc1cc2c3c(cccc3c1)C(=O)N(CCN(C)C)C2=O`, the growth inhibition is 21% (inactive).

In the case of `NC(=O)NN=C(CS)CS`, the growth inhibition was 11% (inactive).

Turning to `Cc1ccc(NC(=O)/C(Cl)=C(\Cl)C(=O)O)cc1C`, the growth inhibition is 99% (active).

As to `CCN(CC)CC[n+]1ccc2c(C)c3[nH]c4ccc(O)cc4c3c(C)c2c1`, the growth inhibition was 16% (inactive).

As to `CC(CC(C)(C)[N+](C)(C)C)[N+](C)(C)C` (stereo not drawn), the growth inhibition is -7% (inactive).

With `COc1ccc(OC)c2cc3ccccc3cc12`, the growth inhibition was 3% (inactive).

With `Nc1ncncc1C(C1=C(O)COC1=O)C1=C(O)COC1=O`, the growth inhibition is -8% (inactive).

Regarding `CSC1=NNC(SC)=NN1`, the growth inhibition was 99% (active).

On to `Cc1c(Cl)ccc2c1S(=O)(=O)c1cccc(Cl)c1-2`, for which the growth inhibition is -18% (inactive).

For `[O-][n+]1c2ccc(O)cc2nc2ccc(Cl)cc21`, the growth inhibition was 49% (inactive).

Turning to `COc1ccc2ccc3ccccc3c2c1C=O`, the growth inhibition is 81% (active).

As to `Nc1ccc2c(c1)C(=O)c1cccc(N)c1C2=O`, the growth inhibition is 48% (inactive).

Take `O=C(c1ccc(Cl)cc1Cl)C(Cl)Cl`: the growth inhibition was 98% (active).

As for `COc1cc(C(=O)/C=C/c2ccccc2O)ccc1O`, the growth inhibition is 98% (active).

Turning to `O=Cc1cccc2ccc3ccccc3c12`, the growth inhibition is 88% (active).

In the case of `O=C(Nc1ccc(Cl)cc1)OCC#CCCl`, the growth inhibition is 2% (inactive).

Regarding `Cn1ccnc1Oc1ccc(Cl)cc1`, the growth inhibition was 93% (active).

Turning to `c1ccc2c(c1)C(=NCCCN1CCCCCC1)c1cccn1-2`, the growth inhibition is 93% (active).

On to `C/C(=N\O)C1CC2C=C(C#N)C1N(Cc1ccccc1)C2` (stereo not drawn), for which the growth inhibition is -2% (inactive).

As for `O=[N+]([O-])C(=C(Sc1ccccc1)Sc1ccccc1)C(Cl)=C(Cl)Cl`, the growth inhibition is 32% (inactive).

Take `CCCCCCCCCC/C=C\C(=O)O`: the growth inhibition is 97% (active).

Turning to `COc1ccc(N=C2C(=O)Nc3ccc(Br)cc32)cc1`, the growth inhibition is 1% (inactive).

In the case of `COc1ccccc1C(=O)OCC1CCCN2CCCCC12` (stereo not drawn), the growth inhibition was 95% (active).

In the case of `CC(C)(Br)C(=O)/C=C/c1ccc(Cl)c(Cl)c1`, the growth inhibition was 0% (inactive).

Take `Nc1ccccc1CC(O)C(=O)O` (stereo not drawn): the growth inhibition is 42% (inactive).

`CC(=O)N/N=C/C(C)(C)C(C)(C)/C=N/NC(C)=O`: the growth inhibition was 17% (inactive).

For the compound `CN(C)c1nc2sc3c(c2c(=O)o1)CCCC3`, the growth inhibition was 40% (inactive).

`CC(C)OC(=O)Oc1ccccc1OC(=O)OC(C)C`: the growth inhibition is 4% (inactive).

Turning to `Cc1ccc(N)c(S)c1`, the growth inhibition was 99% (active).

Consider `O=C(O)c1ccccc1NC(=S)c1ccccc1`, for which the growth inhibition is 33% (inactive).

For `COC(=O)c1ccc(NCC2=CC(=O)C=CC2=O)cc1O`, the growth inhibition was 93% (active).

Regarding `NC(N)=N/N=C\c1c2ccccc2cc2ccccc12`, the growth inhibition was 78% (active).

As for `COC(=O)CSSCc1ccc([N+](=O)[O-])cc1`, the growth inhibition is 95% (active).

For `CCS(=O)(=O)c1ccc(/C=C/C=N/NC(=S)NCC(C)C)cc1`, the growth inhibition was -7% (inactive).

Turning to `N#CC(C(=O)Nc1ccccc1)C1=C(Cl)C(=O)c2ccccc2C1=O` (stereo not drawn), the growth inhibition is 96% (active).

For `C[C@H](CCC(=O)NN)[C@H]1CC[C@H]2[C@@H]3CC[C@@H]4C[C@H](O)CC[C@]4(C)[C@H]3CC[C@]12C`, the growth inhibition was 16% (inactive).

For the compound `CC[n+]1ccc2c(C)c3[nH]c4ccc(O)cc4c3c(C)c2c1`, the growth inhibition is 41% (inactive).

Another assay is described as follows: NCI Yeast Anticancer Drug Screen. Data for the cln2 rad14 strain (AID 165).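 Note: 0% = growth equal to vehicle treated cultures.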 As to conditions: S. cerevisiae cln2 rad14 strain, at 5.0 µM (retest, dose inferred, filed as 0.5), stronger effect = higher value. The essentials: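 cln2 rad14 yeast strain; compound exposure; growth inhibition read vs vehicle controls.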
Turning to `CCCc1cc(C(=O)OCC)cc(CCC)c1O`, the growth inhibition was 2% (inactive).

With `CC(C)[N+]([O-])(CCCNc1c2ccccc2nc2cccc([N+](=O)[O-])c12)C(C)C`, the growth inhibition is 96% (active).

Consider `COc1cc2c3c(cccc3c1)C(=O)N(CCN(C)C)C2=O`, for which the growth inhibition was 0% (inactive).

Regarding `NC(=O)NN=C(CS)CS`, the growth inhibition is -22% (inactive).

`Cc1ccc(NC(=O)/C(Cl)=C(\Cl)C(=O)O)cc1C`: the growth inhibition was 8% (inactive).

`CCN(CC)CC[n+]1ccc2c(C)c3[nH]c4ccc(O)cc4c3c(C)c2c1`: the growth inhibition was -2% (inactive).

For `CC(CC(C)(C)[N+](C)(C)C)[N+](C)(C)C` (stereo not drawn), the growth inhibition is 35% (inactive).

Regarding `COc1ccc(OC)c2cc3ccccc3cc12`, the growth inhibition is 46% (inactive).

Take `Nc1ncncc1C(C1=C(O)COC1=O)C1=C(O)COC1=O`: the growth inhibition was -5% (inactive).

Consider `CSC1=NNC(SC)=NN1`, for which the growth inhibition is 61% (inactive).

On to `Cc1c(Cl)ccc2c1S(=O)(=O)c1cccc(Cl)c1-2`, for which the growth inhibition is 31% (inactive).

On to `[O-][n+]1c2ccc(O)cc2nc2ccc(Cl)cc21`, for which the growth inhibition is -4% (inactive).

In the case of `COc1ccc2ccc3ccccc3c2c1C=O`, the growth inhibition is 15% (inactive).

Regarding `Nc1ccc2c(c1)C(=O)c1cccc(N)c1C2=O`, the growth inhibition was 8% (inactive).

Consider `O=C(c1ccc(Cl)cc1Cl)C(Cl)Cl`, for which the growth inhibition is 68% (inactive).

Regarding `COc1cc(C(=O)/C=C/c2ccccc2O)ccc1O`, the growth inhibition was 42% (inactive).

As for `O=Cc1cccc2ccc3ccccc3c12`, the growth inhibition is -52% (inactive).

For the compound `O=C(Nc1ccc(Cl)cc1)OCC#CCCl`, the growth inhibition was 5% (inactive).

Turning to `Cn1ccnc1Oc1ccc(Cl)cc1`, the growth inhibition is -52% (inactive).

`c1ccc2c(c1)C(=NCCCN1CCCCCC1)c1cccn1-2`: the growth inhibition was -7% (inactive).

`C/C(=N\O)C1CC2C=C(C#N)C1N(Cc1ccccc1)C2` (stereo not drawn): the growth inhibition is -1% (inactive).

`O=[N+]([O-])C(=C(Sc1ccccc1)Sc1ccccc1)C(Cl)=C(Cl)Cl`: the growth inhibition is 44% (inactive).

With `CCCCCCCCCC/C=C\C(=O)O`, the growth inhibition was 67% (inactive).

Consider `COc1ccc(N=C2C(=O)Nc3ccc(Br)cc32)cc1`, for which the growth inhibition was 54% (inactive).

For the compound `COc1ccccc1C(=O)OCC1CCCN2CCCCC12` (stereo not drawn), the growth inhibition is -9% (inactive).

Take `CC(C)(Br)C(=O)/C=C/c1ccc(Cl)c(Cl)c1`: the growth inhibition is 7% (inactive).

For the compound `Nc1ccccc1CC(O)C(=O)O` (stereo not drawn), the growth inhibition was -2% (inactive).

As to `CC(=O)N/N=C/C(C)(C)C(C)(C)/C=N/NC(C)=O`, the growth inhibition was 2% (inactive).

Consider `CN(C)c1nc2sc3c(c2c(=O)o1)CCCC3`, for which the growth inhibition was 26% (inactive).

In the case of `CC(C)OC(=O)Oc1ccccc1OC(=O)OC(C)C`, the growth inhibition is 26% (inactive).

Take `Cc1ccc(N)c(S)c1`: the growth inhibition was 35% (inactive).

`O=C(O)c1ccccc1NC(=S)c1ccccc1`: the growth inhibition was 27% (inactive).

Turning to `COC(=O)c1ccc(NCC2=CC(=O)C=CC2=O)cc1O`, the growth inhibition was 36% (inactive).

Take `NC(N)=N/N=C\c1c2ccccc2cc2ccccc12`: the growth inhibition was -2% (inactive).

For `COC(=O)CSSCc1ccc([N+](=O)[O-])cc1`, the growth inhibition was -10% (inactive).

For `CCS(=O)(=O)c1ccc(/C=C/C=N/NC(=S)NCC(C)C)cc1`, the growth inhibition is -7% (inactive).

As for `N#CC(C(=O)Nc1ccccc1)C1=C(Cl)C(=O)c2ccccc2C1=O` (stereo not drawn), the growth inhibition is 53% (inactive).

Regarding `C[C@H](CCC(=O)NN)[C@H]1CC[C@H]2[C@@H]3CC[C@@H]4C[C@H](O)CC[C@]4(C)[C@H]3CC[C@]12C`, the growth inhibition was -4% (inactive).

Turning to `CC[n+]1ccc2c(C)c3[nH]c4ccc(O)cc4c3c(C)c2c1`, the growth inhibition is 5% (inactive).

The record behind these values is PubChem BioAssay (NCI).
